Screens (PubChem BioAssay)
Rows were chosen to be rich in hits. Some 0.7% of all compounds tested hit in one or more screens of this group.
Cdc25B inh – human M-phase inducer phosphatase 2 inhibition; P30305; recombinant Cdc25B, OMFP fluorescence Ex485/Em525; inhibition, %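 (compounds tested at 10 µM final in the well)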; actives 0.1% (n = 65,000); AID 368; in the data active = inhibition above about 50%
Target sequence (P30305 whole entry, looked up): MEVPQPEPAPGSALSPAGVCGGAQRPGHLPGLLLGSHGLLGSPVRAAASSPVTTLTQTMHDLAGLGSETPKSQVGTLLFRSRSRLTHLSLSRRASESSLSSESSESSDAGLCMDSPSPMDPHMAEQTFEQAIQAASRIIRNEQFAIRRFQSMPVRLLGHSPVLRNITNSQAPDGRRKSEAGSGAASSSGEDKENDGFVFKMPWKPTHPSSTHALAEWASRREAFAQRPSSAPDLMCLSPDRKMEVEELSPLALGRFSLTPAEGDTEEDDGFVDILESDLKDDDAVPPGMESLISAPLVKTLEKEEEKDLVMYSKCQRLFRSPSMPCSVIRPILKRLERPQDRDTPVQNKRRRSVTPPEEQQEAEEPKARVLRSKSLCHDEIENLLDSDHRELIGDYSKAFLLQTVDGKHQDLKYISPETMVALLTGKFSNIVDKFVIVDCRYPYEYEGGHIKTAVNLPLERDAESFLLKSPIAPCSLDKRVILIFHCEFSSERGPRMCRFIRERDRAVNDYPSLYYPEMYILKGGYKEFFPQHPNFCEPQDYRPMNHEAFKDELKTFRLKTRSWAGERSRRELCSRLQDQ
MKP-1 inh – inhibitors of human MKP-1 phosphatase; actives 0.15% (n = 65,000); AID 374; recombinant MKP-1, OMFP hydrolysis fluorescence; inhibition, %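 (compounds tested at a single concentration somewhere between 10 and 100 µM)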; P28562;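 active = inhibition above about 50%, limit read from the data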
HePTP inh – blocks human HePTP tyrosine phosphatase | P35236 | inhibition, % at 20 µM | recombinant HePTP phosphatase activity, OD absorbance | AID 521 | actives 0.64% (n = 110,000); in the data active = inhibition above about 50%
Large screens that a line does not name were inactive; ! = repeats disagree.

O=C(Nc1ccccc1I)c1ccccc1C(F)(F)F	none (no result: Cdc25B inh, MKP-1 inh)
Cc1sc(NC(=O)c2ccc(F)cc2)c(C(=O)OC(C)C)c1C	none (no result: Cdc25B inh, MKP-1 inh)
COc1cc(/C=C2/SC(=S)NC2=O)c([N+](=O)[O-])cc1OC	none (no result: Cdc25B inh, MKP-1 inh)
O=S1(=O)CCC(NC(=S)N/N=C/c2cccc3ccccc23)C1 (configuration not stated)	none (no result: Cdc25B inh, MKP-1 inh)
CCOC(=O)/C(C#N)=C/c1ccc(O)cc1	none (no result: Cdc25B inh, MKP-1 inh)
COC(=O)/C=C(\C)NC(=O)c1cccs1	none
CCN1CCN(C(=O)c2ccc3c(=O)n(C4CCCC4)c(=S)[nH]c3c2)CC1	none
COc1cc(/C=C2/SC(=S)NC2=O)ccc1OS(=O)(=O)c1ccccc1	none (no result: Cdc25B inh, MKP-1 inh)
Oc1ccccc1C(=S)N1N=C(c2ccccc2)CC1(O)C(F)(F)F (configuration not stated)	none (no result: Cdc25B inh, MKP-1 inh)
COc1cc(/C=C/C(=O)O)ccc1S(=O)(=O)Nc1ccc(C(=O)O)cc1	none (no result: Cdc25B inh, MKP-1 inh)
Cc1ccc(Cl)cc1NC(=O)C(=O)NCCc1ccccc1	none (no result: Cdc25B inh, MKP-1 inh)
Cc1cc(-c2ccccc2)c2c3c(cn2n1)c(=O)n(C)c(=O)n3C	none
N#CC(C#N)=NNc1ccccc1C(=O)O	none (no result: Cdc25B inh, MKP-1 inh)
Cc1cc(-c2ccccc2)c2nncn2n1	HePTP inh 78.0!
COc1ccc2c(c1)NC(C)(C)c1sn(-c3ccccc3)c(=S)c1-2	none (no result: Cdc25B inh, MKP-1 inh)
O=C1c2ccccc2C(=O)N1c1ccc2nc(Sc3nc4ccc([N+](=O)[O-])cc4s3)sc2c1	none (no result: Cdc25B inh, MKP-1 inh)
O=C(O)CCN1C(=O)/C(=C\C(Cl)=C/c2ccc([N+](=O)[O-])cc2)SC1=S	HePTP inh 102.4 (no result: Cdc25B inh, MKP-1 inh)
O=C(O)CCN1C(=O)/C(=C/c2ccc(-c3ccc([N+](=O)[O-])cc3)o2)SC1=S	none (no result: Cdc25B inh, MKP-1 inh)
O=C1/C(=C\c2ccc(-c3cccc([N+](=O)[O-])c3)o2)SC(=S)N1CCc1ccccc1	none (no result: Cdc25B inh, MKP-1 inh)
N#CC(C#N)=NNc1ccc(O)c(C(=O)O)c1	HePTP inh 68.8 (no result: Cdc25B inh, MKP-1 inh)
O=C(O)CN1C(=O)/C(=C\c2cc([N+](=O)[O-])ccc2Cl)SC1=S	none (no result: Cdc25B inh, MKP-1 inh)
O=C(CC1S\C(=N/N=C/C=C/c2ccccc2)NC1=O)Nc1ccc(C(=O)O)cc1 (configuration not stated)	none (no result: Cdc25B inh, MKP-1 inh)
O=C(O)CCCN1C(=O)/C(=C\c2ccc(-c3cccc([N+](=O)[O-])c3)o2)SC1=S	HePTP inh 97.4 (no result: Cdc25B inh, MKP-1 inh)
Nc1ccc(S(=O)(=O)Nc2nccc(/C=C/c3ccc(F)cc3)n2)cc1	none (no result: Cdc25B inh, MKP-1 inh)
CC(=O)c1cccc(NC(=O)CN2CCOCC2)c1	none (no result: Cdc25B inh, MKP-1 inh)
Cc1cc(Cl)ccc1OC(=O)c1cc2ccccc2o1	none (no result: Cdc25B inh, MKP-1 inh)
O=C(NC(NC(=O)c1ccco1)c1ccc(F)cc1)c1ccco1	none (no result: Cdc25B inh, MKP-1 inh)
O=C(O)c1ccc(-c2ccc(/C=C3\SC(=S)N(c4ccc([N+](=O)[O-])cc4)C3=O)o2)cc1	HePTP inh 102.6 (no result: Cdc25B inh, MKP-1 inh)
O=C1/C(=C\c2ccc(-c3ccc([N+](=O)[O-])cc3)o2)SC(=S)N1c1ccc(O)cc1	none (no result: Cdc25B inh, MKP-1 inh)
CCOc1ccc(N(CC(=O)NC)S(C)(=O)=O)cc1	none (no result: Cdc25B inh, MKP-1 inh)
CCCCCc1ccc(-c2ccc(OC(F)F)cc2)nc1	none (no result: Cdc25B inh, MKP-1 inh)
CC1=C/C(=N\N=C2\NC(=O)C(CC(=O)Nc3ccc(C(=O)O)cc3)S2)CC(C)(C)C1 (configuration not stated)	HePTP inh 103.2 (no result: Cdc25B inh, MKP-1 inh)
CCC(=O)Nc1ccc(NC(=O)c2cc3ccccc3cc2OC)cc1	none (no result: Cdc25B inh, MKP-1 inh)
O=C(CC1S/C(=N\N=C\c2ccccc2)NC1=O)Nc1ccc(C(=O)O)cc1 (configuration not stated)	HePTP inh 103.7 (no result: Cdc25B inh, MKP-1 inh)
O=C1NC(=S)S/C1=C\c1ccccc1[N+](=O)[O-]	HePTP inh 93.3 (no result: Cdc25B inh, MKP-1 inh)
COc1cc(/C=C2/SC(=S)NC2=O)ccc1OS(=O)(=O)c1ccccc1[N+](=O)[O-]	HePTP inh 58.8 (no result: Cdc25B inh, MKP-1 inh)
COc1ccc(C(=O)N=Nc2c(O)n(CN3CCCC3)c3ccccc23)cc1	none (no result: Cdc25B inh, MKP-1 inh)
C=CCn1c(=S)[nH]c2scc(-c3ccc(C)cc3)c2c1=O	none (no result: Cdc25B inh, MKP-1 inh)
N/C(=N/N=C\c1cccc(O)c1)c1ccccn1	none (no result: Cdc25B inh, MKP-1 inh)
COC(=O)/C=C(\C)NCCN/C(C)=C/C(=O)OC	HePTP inh 104.7 (no result: Cdc25B inh, MKP-1 inh)
O=C(O)CCN1C(=O)/C(=C/c2ccc(-c3ccc(Cl)cc3)o2)SC1=S	HePTP inh 102.4 (no result: Cdc25B inh, MKP-1 inh)
Cc1ccc(C(=O)Nc2ccccc2C(=O)NCCCC(=O)O)cc1	none (no result: Cdc25B inh, MKP-1 inh)
Cc1ccc(C)c(C(O)(c2ccccc2)c2cnc(C(C)C)n2C)c1 (configuration not stated)	none (no result: Cdc25B inh, MKP-1 inh)
CC(C)(C)NC(=O)C1CN(S(=O)(=O)c2ccccc2)CCN1S(=O)(=O)c1ccccc1 (configuration not stated)	none
CC1=C/C(=N\N=C2\NC(=O)C(CC(=O)Nc3ccc(Cl)cc3)S2)CC(C)(C)C1 (configuration not stated)	none (no result: Cdc25B inh, MKP-1 inh)
COc1ccc(CCNC(=O)COc2ccccc2Cl)cc1	none (no result: Cdc25B inh, MKP-1 inh)
O=C(Nc1ccccc1Cl)c1ccccc1C(F)(F)F	HePTP inh 103.5 (no result: Cdc25B inh, MKP-1 inh)
O=C(C1CN(S(=O)(=O)c2ccccc2)CCN1S(=O)(=O)c1ccccc1)N1CCCCCC1 (configuration not stated)	HePTP inh 50.1!
O=C(c1ccc2c(=O)n(C3CCCC3)c(=S)[nH]c2c1)N1CCN(C2CCCCC2)CC1	MKP-1 inh 52.3
